In PubChem BioAssay AID1458 (National Center for Advancing Translational Sciences (NCATS), 2008):
In all, about 210,000 compounds went through this assay and about 5,900 (2.8%) were called active. Roughly 5% stayed inconclusive and do not appear here. Calls come from the whole dose curve; as a rule, active = well fitted activation curve with a large enough effect; inconclusive = small, poorly fitted or top-dose-only effect; inactive = no such curve, though single readings can be large or run the other way. Only a selection was taken, and actives are over-represented in it overall.

Test: qHTS Assay for Enhancers of SMN2 Splice Variant Expression; note: nearly all actives have a fitted effect of over 55% in size; for activity change, positive = activation: % of control where 0% means no effect
Settings: HEK293 SMN2-luciferase splicing reporter, luminescence, 30-36 h; series mostly up to 46.1 µM; activity change, positive = activation: at the top concentration
Outline: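 qHTS luciferase splicing reporter: luminescence rises when SMN2 exon 7 is included in transfected HEK293 cells. Compound exposure lasted 30-36 h at 37C, with 4.5 mM final sodium butyrate as control, followed by a ONE-Glo read.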
Potency is the fitted concentration of half-maximal effect.

Activity change, positive = activation, inactive:
CCC(=O)N1CCc2cc(Br)cc(S(=O)(=O)CCC(=O)N3CCN(c4ccc(F)cc4)CC3)c21 10.4%
Cc1ccc(C(=O)CSc2nc(-c3ccccc3)nc3c2CCCC3)c(C)c1 2.13%
COc1ccc(CCNC(=O)Cn2c(=O)n(-c3ccccc3)c(=O)c3c(C)c(C)sc32)cc1OC -5.04%
COc1ccc(NC(=O)c2ccc3oc(=O)c(S(=O)(=O)c4ccc(F)cc4)cc3c2)c(OC)c1 1.42%
O=C(Nc1ccc2c(c1)OCCO2)c1ccc(Cl)c(S(=O)(=O)N2CCCCC2)c1 -62.2%
CC(C)(C)NC(=O)CSc1nc(-c2ccc(F)cc2)cc(C(F)(F)F)n1 17.7%
COc1ccc2nc(NC(=O)[C@@H]3CCCN3C(=O)c3cccs3)sc2c1 2.5%
O=[N+]([O-])c1ccccc1NCc1ccccc1Cl -8.19%
NS(=O)(=O)c1ccc(NC(=O)COc2ccc(S(=O)(=O)NC3CCCCC3)cc2)cc1 -1.03%
Nc1ccc(C(=O)NCc2ccccc2)cc1 11%
CCOC(=O)c1ccc(NC2=CC(c3ccc(OCC)cc3)N(c3ccc(C(=O)OCC)cc3)C2=O)cc1 (stereo not drawn) 6.6%
Cc1cccc(NC(=O)c2nnn(CC(=O)Nc3ccc(C(C)C)cc3)c2N)c1C -1.97%
CCCS(=O)(=O)c1c(Nc2ccccc2C)sc(C(=O)c2ccccc2)c1N -28.1%
CCOC(=O)c1c(NC(=O)c2ccc(N3CCOCC3)c([N+](=O)[O-])c2)sc(C)c1C -0.319%
NC(=O)COC(=O)/C=C/c1ccc2ccccc2n1 4.91%
Cc1ccc(CNC(=O)CCNS(=O)(=O)c2ccc3c(c2)oc(=O)n3C)cc1 -6.56%
O=C(Nc1ccccc1)c1cccnc1Nc1ccccc1 -22.9%
CCOC(=O)c1ccc(NC2Nc3cc(C)nn3S2)cc1 (stereo not drawn) -45.1%
COc1cc2c(=O)c(S(=O)(=O)c3ccc(C(C)C)cc3)cn(Cc3ccccc3C)c2cc1OC -15.4%
COc1ccc(CCNCc2c(C(=O)O)c(C)n(Cc3cccc(C)c3)c2C)cc1OC 2.2%
O=C(Cn1nc(C(F)(F)F)c2c1CCC2)NCc1ccc(F)cc1 -17.5%
COc1ccccc1CNC(=O)CCCCn1c(=O)c2ccccc2n(CC(=O)Nc2cc(Cl)ccc2C)c1=O 2.43%
CCN(CC)c1ccc(/C=N/Nc2nc(C)cc(C)n2)c(O)c1 -70.1%
CC(C)c1ccc(C2CC(=O)N3CN(C4CCCCC4)CSC3=C2C#N)cc1 (stereo not drawn) -3.71%
Cc1ccccc1NC(=O)Cn1c(=O)n(CCc2ccccc2)c(=O)c2ccccc21 -3.15%
CCOc1ccc(CCNC(=O)c2cc3c(=O)n(C)c4ccccc4c3n2C)cc1 14.5%
Cc1ccc(-c2nnc(-c3ccc(NC(=O)c4cccs4)cc3)o2)cc1 -10.5%
O=C(NC(=O)N1CCOCC1)c1ccccc1 -3.17%
CCOC(=O)c1cccc(NC(=O)C(Cc2ccccc2)NS(=O)(=O)c2cccc3nsnc23)c1 (stereo not drawn) -63.8%
Cc1cc2n(n1)C(c1cc(C(C)(C)C)c(O)cc1O)Nc1ccccc1-2 (stereo not drawn) -2.87%
COc1ccc(-n2ncc3c(N4CCCc5ccccc54)ncnc32)cc1 -16.2%
COc1cccc(C(=O)NNC(=O)c2ccccc2Br)c1 -6.77%
Fc1cccc(-n2ncc3c2ncn2nc(-c4ccccc4Cl)nc32)c1 11.6%
CCCSc1ncc(Cl)c(C(=O)Nc2sc3c(c2C(=O)NCCOC)CCCC3)n1 -0.192%
CCOc1cc(NC(=O)c2ccccn2)c(OCC)cc1NC(=O)c1ccc(OC)cc1 -2.18%
COc1ccc(CNC(=O)Cn2nnc(-c3ccccc3F)n2)cc1 1.17%
Cc1cc(C)cc(NC(c2nnc(-c3cccc(F)c3)o2)c2ccc(F)cc2Cl)c1 (stereo not drawn) -3.55%
Cc1cc(=O)oc(C)c1C(=O)N1CCCCC1 -19%
COc1ccc(-c2csc(-c3c(N)c(C(=O)c4ccc(OC)c(OC)c4)n4ccccc34)n2)cc1 3.5%
O=C(Nc1cccc([N+](=O)[O-])c1)c1ccc2c(c1)OCO2 29.6%
O=C(O)c1ccc(NC(=O)c2cccs2)cc1 -2.57%
CC(C)(C)NC(=O)NC(=O)COC(=O)Cc1ccc(Cl)cc1Cl 9.02%
CC(C)Cn1c(=O)c2ccccc2n2c(CCC(=O)N3CCN(c4cccc(Cl)c4)CC3)nnc12 -5.96%
Cc1ccc(C(=O)Nc2ccc(C(=O)O)cc2)cc1S(=O)(=O)Nc1ccccc1 -7.6%
O=C(/C=C/c1ccco1)Nc1ccc(Oc2ccccc2)cc1 14.3%
O=C(c1cccs1)N1CCC(c2nc3ccccc3s2)CC1 -20.4%
CCCOc1ccccc1C(=O)NCCCC(=O)O -16.9%
O=C(/C=C/c1ccc(Cl)cc1)Nc1ccc(S(=O)(=O)Nc2ncccn2)cc1 2.19%
Cc1ccc(-c2nn(CCC(=O)Nc3ccc(Cl)c(Cl)c3)c(=O)c3ccccc23)cc1 -7.8%
O=c1[nH]c2cc(Br)ccc2n2cccc12 22.8%
CCOC(=O)C1=C(c2ccccc2)Nc2ncnn2C1c1ccc(Cl)cc1 (stereo not drawn) -4.4%
Cn1c(=O)c2c(nc(SCC(=O)Nc3ccc(F)cc3)n2Cc2ccc(Cl)cc2)n(C)c1=O -9.05%
COc1cc(C(=O)N2CCN(C(=O)COc3cccc(C)c3)CC2)cc(OC)c1OC 21.2%
O=C(NCc1ccccn1)c1c(O)c2c([nH]c1=O)CCCC2 -17.7%

Potency, active:
Brc1ccc(-c2nnc(-c3ccccc3)o2)o1 14.1 µM
COc1ccc(/C=C/C(=O)Nc2ccc(C34CC5CC(CC(O)(C5)C3)C4)cc2)cc1OC 12.6 µM
CCc1cc(C(N)=O)c(NC(=O)c2ccc(OC)cc2)s1 11.2 µM
Cc1nn(CCOc2ccccc2)c(=O)n1-c1ccccc1F 17.8 µM
Cc1csc(SCC(=O)Nc2sccc2C#N)n1 12.6 µM
c1ccc2sc(NN=C3CCCC3)nc2c1 3.16 µM
CCOc1ccc(-c2nnc(-c3ccco3)o2)cc1 1.12 µM
COc1ccc2oc(-c3cccc(NC(=O)CSc4ccc(Cl)cc4)c3)nc2c1 8.91 µM
C1=C(CCNc2ncnc3c2cnn3-c2ccccc2)CCCC1 12.6 µM
Cc1cc(NC(=O)Cn2nc(C(F)(F)F)c3c2CCCC3)no1 14.1 µM
Cc1cc2nc(-c3ccc(NC(=O)c4cccnc4)cc3)oc2cc1C 12.6 µM
CCCOc1ccc(C(=O)NCCc2ccccc2)cc1 14.1 µM
OC(COc1ccc2ccccc2c1)CN1CCOCC1 (stereo not drawn) 14.1 µM
Cc1ccc(NC(=S)Nc2ncccc2C)c(C)c1 12.6 µM
